Test results as given in PubChem BioAssay (NCATS).
“And” between values parts separate entries of the source, which are not always exact repeats. Equal values may be shown once. Records with an inconclusive call do not appear. The source made the active and inactive calls. Unless noted, calls come from the whole dose curve; as a rule, active = well fitted curve in the direction sought with a large enough effect; inconclusive = small, poorly fitted or top-dose-only effect, or another doubt; inactive = no such curve, though single readings can be large; an effect the other way counts as inactive or inconclusive.

How the values were obtained:
[1] = Cell Viability - BJ (AID 421; calls by dose curve;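 note: potency is the fitted concentration of half-maximal effect; cells exposed to compound for 40 hours at 37 °C before readout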); settings: BJ fibroblast viability, qHTS
Procedure, shortened: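 Normal human BJ foreskin fibroblasts, 1500/well in complete medium, treated 40 hr at 37 °C. Cellular ATP by CellTiter-Glo luminescence; normalized to DMSO and 100 uM tamoxifen, AC50 from Hill fit.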

[2] = Cell Viability - MRC5 (AID 434; calls by dose curve;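 note: potency is the fitted concentration of half-maximal effect; cells exposed to compound for 40 hours at 37 °C; potency reflects cytotoxicity seen as loss of intracellular ATP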); settings: MRC5 lung fibroblast viability, qHTS
Procedure, shortened: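 ATP luminescence read-out (CellTiter-Glo, 20 min RT) after 40 hr, 37 °C compound exposure of 1500 MRC5 cells/well. Data normalized to DMSO (basal) and 100 uM tamoxifen (100% inhibition); AC50 from standard Hill equation.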

[3] = Cell Viability - SK-N-SH (AID 435; calls by dose curve;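 note: potency is the fitted concentration of half-maximal effect; compound exposure lasted 40 h at 37 °C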); settings: SK-N-SH neuroblastoma cell viability qHTS
Procedure, shortened: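 Luminescent ATP signal served as the viability read-out after 40 hours of compound treatment of human neuroblastoma SK-N-SH cells. Concentration-response data, scaled between DMSO and 100 uM tamoxifen, gave AC50 values by standard Hill modeling.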

[4] = Cell Viability - NIH 3T3 (AID 541); settings: NIH 3T3 cell viability, qHTS; activity change, negative = cytotoxicity: at 92.2 µM (top of the series);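 note: plate controls were DMSO alone for no effect and tamoxifen positive control for full effect; nearly all actives have a fitted effect of over 25% in size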
Procedure, shortened: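 Intracellular ATP (CellTiter-Glo luminescence, 20 min at room temperature) measured after 40 hr compound exposure at 37 °C of 1000 NIH 3T3 mouse fibroblasts/well in complete medium; AC50 derived by Hill-equation modelling of qHTS concentration-response curves.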

[5] = Cell Viability - Mesenchymal (AID 546); settings: mesenchymal cells viability, qHTS; activity change, negative = cytotoxicity: at 91.7 µM (top of the series);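 note: cells exposed to compound for 40 hours before reading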
Procedure, shortened: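 Human renal mesenchymal cells (glomerulus-derived), 1000 cells/well, 5 hr 37 °C pre-incubation; compound 40 hr, 37 °C; CellTiter-Glo, 20 min RT; luminescence; AC50 via Hill equation.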

[6] = Cellular Toxicity (caspase-3) BJ (AID 658); settings: BJ fibroblasts, luminescence, normalized: DMSO 0%, staurosporine 100%; series mostly up to 91.7 µM
Procedure, shortened: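 qHTS, BJ fibroblasts, 1000 cells/well; 5 hr preincubation, 16 hr compound, 37 °C; Caspase-Glo 3/7 reagent, 1 hr RT; luminescence. DMSO = 0%, 10 uM staurosporine = 100%. Hill-equation AC50.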

[7] = Cellular Toxicity (caspase-3) MRC-5 (AID 659); settings: MRC-5 cells, luminescence, normalized: DMSO 0%, 10 µM staurosporine 100%; series mostly up to 91.7 µM
Procedure, shortened: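 MRC-5 fibroblasts, 1500/well; 16 h cpd, 37 °C; Caspase-Glo 3/7, 1 h RT; lumi read. Norm: DMSO = 0%, 10 uM staurosporine = 100%. Hill-fit AC50 from qHTS conc-response.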

[8] = Cellular Toxicity (caspase-3) Mesangial (AID 660); settings: mesangial cells, normalized: DMSO 0%, 100 µM tamoxifen 100%; series mostly up to 91.7 µM;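 note: combined caspase 3 and 7 activity read by Caspase-Glo luminescence; cells exposed to compound for 16 h before the caspase read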
Procedure, shortened: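 Caspase 3/7 activation measured by Caspase-Glo 3/7 luminescence (20 min, room temperature) following 16 h exposure of mesangial cells (1000/well); AC50 from Hill-equation fit, normalized to DMSO and 100 uM tamoxifen.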

[9] = Cellular Toxicity (caspase-3) Hek293 (AID 664); settings: HEK293 caspase-3 activation, DMSO = 0%, 100 µM tamoxifen = 100%; series mostly up to 92.2 µM;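 note: cells exposed to compound for 16 h at 37 °C before readout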
Procedure, shortened: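 Concentration-response qHTS: caspase 3/7 activation measured by luminescent aminoluciferin substrate cleavage after 16 h compound exposure of Hek 293 cells. AC50 from Hill equation, with DMSO as basal and 100 uM tamoxifen as 100%.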

[10] = Cellular Toxicity (caspase-3) Renal Proximal Tubule (AID 667); settings: renal proximal tubule cells, primary cells freshly taken from rat, solvent-only wells 0%, staurosporine 100%; series mostly up to 91.7 µM;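 note: cells exposed to compound for 16 hours at 37 °C before detection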
Procedure, shortened: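 AC50 derived by standard Hill fit of concentration-response data, normalized between DMSO basal and 10 uM staurosporine as 100% stimulation. Cells: primary rat kidney proximal tubule, 16 h treatment at 37 °C.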

[11] = MultiTox-Fluor Cytotoxicity Assay - LYMP1-003 - Live Cells (AID 962); settings: LYMP1-003 lymphoblastoid cells, MultiTox-Fluor live-cell protease fluorescence; series mostly up to 92.2 µM;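 note: 0% = DMSO only and full loss = 92 µM tetraoctylammonium bromide; cytotoxic hits lower the live-cell protease signal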
Procedure, shortened: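 Live-cell protease activity (GF-AFC substrate, 405/510 nm, 60 min at room temperature) after 16 h, 37 C compound exposure of human lymphoblastoid LYMP1-003 cells; concentration-response fitted to the Hill equation for AC50.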

[12] = qHTS Assay for Identification of Small Molecule Inducers of Hypoxia Response (AID 2120; active = well fitted curve in the direction sought with a large enough effect in the signal ratio, with a control signal flat, not every such curve was filed as active; the % refers to the signal ratio; note: 0% is about no effect); settings: hypoxia response reporter cells, beta-lactamase ratio readout; series mostly up to 104 µM
Procedure, shortened: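 Reporter induction read as the CCF4 blue/green (460nm/530nm) emission ratio after 2.5 h dye loading at room temperature. ME-180 HRE-beta-lactamase cells received titrated compounds for 17 h at 37 degrees Celsius; AC50 values derived.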

[13] = molecular target: Thyroid hormone receptor beta (Homo sapiens) (UniProt P10828); assay: qHTS assay for small molecule agonists of thyroid hormone receptor beta signaling (AID 588545; calls by dose curve;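 note: 0% = DMSO only and 100% = 10 nM T3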); settings: TR-UAS-bla GripTite HEK 293, beta-lactamase ratio, agonist mode, 18 h, percent of T3 response, DMSO as zero; series mostly up to 76.7 µM
Procedure, shortened: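 Stimulation of a TR-driven beta-lactamase reporter was quantified in GripTite HEK 293 cells. Compound series ran for 18 hrs; curves were normalized to T3 and DMSO controls and fitted to yield EC50.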

[14] = qHTS assay for small molecule antagonists of retinoid X receptor alpha signaling (AID 588546; active = well fitted inhibition curve with a large enough effect in the signal ratio, with a control signal flat, not every such curve was filed as active; the % refers to the signal ratio;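 note: cells stimulated with 9-cis-retinoic acid as agonist; % is set by controls: 0 for no effect and ±100 for the full control effect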); settings: HEK293T RXRa-UAS-bla, beta-lactamase ratio, antagonist mode; measured here: W530 green channel, cytotoxicity proxy
Procedure, shortened: (§1)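 Beta-lactamase reporter inhibition, read as CCF4 fluorescence ratio (ex 405, em 460/530 nm) after 2 h at RT. HEK293T UAS-bla cells, 2500/well, were stimulated with 9-cis-RA at 500 or 100 nM final alongside test compound for 18 h at 37 C.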

[15] = molecular target: Retinoic acid receptor RXR-alpha (Homo sapiens) (UniProt P19793); assay: as above; settings: HEK293T RXRa-UAS-bla, beta-lactamase ratio, antagonist mode
Procedure, shortened: as §1

[16] = qHTS assay for environmental chemicals that activate the Aryl hydrocarbon Receptor (AhR) signaling pathway (AID 651777); settings: 1A2-DRE human hepatoma cells, luciferase, 24 h; activation: stronger effect = higher value; note: % of control where 0% means no effect; nearly all actives have a fitted effect of over 15% in size
Procedure, shortened: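 Human hepatoma 1A2-DRE cells, stably carrying a dioxin response element and CYP1A2 promoter driving luciferase, were exposed to compounds for 24 hr at 37 C and 5% CO2. Luciferase signal was then read after 30 min One-Glo at room temperature.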

[17] = molecular target: Peroxisome proliferator-activated receptor alpha (Homo sapiens) (UniProt Q07869); assay: qHTS assay for small molecule agonists of the peroxisome proliferator-activated receptor alpha (PPARalpha) signaling pathway (AID 651778); settings: PathHunter PPARalpha complementation, chemiluminescence, 6 h; max response: stronger effect = higher value; note: % of control where 0% means no effect
Procedure, shortened: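 Enzyme-fragment complementation assay in which ligand-bound PPARalpha translocates and forms an active enzyme that generates chemiluminescence. Cells were plated overnight, exposed to compound for 6 hr at 37 C, and then given detection reagent for 60 min at room temperature.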

[18] = qHTS assay for small molecule agonists of the antioxidant response element (ARE) signaling pathway measured by Nrf2-dependant transcriptional activity (AID 720636; active = well fitted curve in the direction sought with a large enough effect in the repeat runs; an effect the other way counts as inactive or inconclusive; note: % of control where 0% means no effect); settings: ARE-luc HepG2, Nrf2 luciferase reporter, 16 h; series mostly up to 92.4 µM
Procedure, shortened: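 ARE-luc HepG2 cells carrying an Nrf2-responsive luciferase reporter were plated in medium with 1% dialyzed FBS, left 6 hr at 37 C to attach, then exposed to compound for 16 hr. Luciferase luminescence was read after ONE-Glo addition.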

[19] = qHTS assay for small molecule agonists of the antioxidant response element (ARE) signaling pathway measured by Nrf2-dependant transcriptional activity - cell viability counter screen (AID 720653; active = well fitted curve in the direction sought with a large enough effect in the repeat runs; an effect the other way counts as inactive or inconclusive; note: % is set by controls: 0 for no effect and ±100 for the full control effect); settings: ARE-bla HepG2 viability, CellTiter-Glo ATP luminescence, 16 h; max response: stronger effect = lower value
Procedure, shortened: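 ARE-bla HepG2 cells treated with compounds for 16 h at 37C; this counter screen measures viability as intracellular ATP by CellTiter-Glo luminescence after 30 min at room temperature.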

[20] = qHTS assay for cell viability of HEK293 cells (AID 743288); settings: ATP luminescence (CellTiter-Glo), 18 h; max response: stronger effect = lower value; note: % is set by controls: 0 for no effect and ±100 for the full control effect; nearly all actives have a fitted effect of over 50% in size
Procedure, shortened: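 Viable-cell counts were inferred from luciferase-based ATP content in HEK293 cells seeded at 2,000/well, pre-incubated ≥5 h, then dosed with DMSO-solubilised compounds for 18 h at 37 C.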

Chain of Retinoic acid receptor RXR-alpha (Homo sapiens) (P19793 whole entry, looked up): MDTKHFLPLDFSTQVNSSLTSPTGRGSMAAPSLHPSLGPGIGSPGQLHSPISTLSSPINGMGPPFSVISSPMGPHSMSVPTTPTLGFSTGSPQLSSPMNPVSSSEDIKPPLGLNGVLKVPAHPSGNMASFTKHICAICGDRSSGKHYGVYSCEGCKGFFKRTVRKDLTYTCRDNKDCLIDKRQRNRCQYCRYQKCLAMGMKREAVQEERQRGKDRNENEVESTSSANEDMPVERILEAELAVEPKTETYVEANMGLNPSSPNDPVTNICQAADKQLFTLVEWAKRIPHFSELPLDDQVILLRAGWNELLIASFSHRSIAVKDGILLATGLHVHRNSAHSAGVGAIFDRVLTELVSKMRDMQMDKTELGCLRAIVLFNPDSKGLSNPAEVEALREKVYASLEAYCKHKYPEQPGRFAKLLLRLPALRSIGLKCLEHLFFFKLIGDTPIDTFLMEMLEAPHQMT
Chain of Thyroid hormone receptor beta (Homo sapiens) (P10828 whole entry, looked up): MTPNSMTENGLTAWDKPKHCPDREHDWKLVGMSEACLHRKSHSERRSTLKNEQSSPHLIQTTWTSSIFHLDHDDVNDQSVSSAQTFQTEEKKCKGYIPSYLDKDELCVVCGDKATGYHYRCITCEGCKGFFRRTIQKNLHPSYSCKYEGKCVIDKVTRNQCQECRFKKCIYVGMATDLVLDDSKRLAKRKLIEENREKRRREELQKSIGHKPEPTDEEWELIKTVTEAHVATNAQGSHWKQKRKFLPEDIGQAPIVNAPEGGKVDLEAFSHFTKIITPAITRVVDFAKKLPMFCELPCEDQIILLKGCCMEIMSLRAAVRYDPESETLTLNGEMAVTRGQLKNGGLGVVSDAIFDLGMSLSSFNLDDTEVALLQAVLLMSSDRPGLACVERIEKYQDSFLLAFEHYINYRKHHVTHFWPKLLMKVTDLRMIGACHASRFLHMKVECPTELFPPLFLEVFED
Chain of Peroxisome proliferator-activated receptor alpha (Homo sapiens) (Q07869 whole entry, looked up, the tested form may be a part): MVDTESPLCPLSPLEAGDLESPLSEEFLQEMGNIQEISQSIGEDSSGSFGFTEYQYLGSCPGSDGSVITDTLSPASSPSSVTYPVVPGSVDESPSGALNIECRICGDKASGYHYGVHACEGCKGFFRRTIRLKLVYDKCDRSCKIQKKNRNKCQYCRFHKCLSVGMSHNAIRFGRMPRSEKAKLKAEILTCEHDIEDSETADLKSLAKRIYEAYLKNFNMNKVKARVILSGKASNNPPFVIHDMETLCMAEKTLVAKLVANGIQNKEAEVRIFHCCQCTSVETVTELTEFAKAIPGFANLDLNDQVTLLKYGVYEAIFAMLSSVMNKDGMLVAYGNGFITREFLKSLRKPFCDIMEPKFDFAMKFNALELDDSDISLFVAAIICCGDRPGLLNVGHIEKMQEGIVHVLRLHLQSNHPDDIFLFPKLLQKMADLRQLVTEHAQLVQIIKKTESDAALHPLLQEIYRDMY

Structure (SMILES) | Potency [1] | Potency [2] | Potency [3] | Potency [4] | activity change, negative = cytotoxicity [5] | outcome [6] | outcome [7] | outcome [8] | outcome [9] | outcome [10] | Potency [11] | outcome [12] | outcome [13] | max response [14] | max response [15] | activation [16] | max response [17] | Potency [18] | max response [19] | max response [20]
c1ccc2scnc2c1 | > 92 µM (inactive) | > 92 µM (inactive) | > 92 µM (inactive) | inactive | -5.46% (inactive) | inactive | inactive | inactive | inactive | inactive | inactive | inactive | inactive | -9.8% | -2.82% (inactive) | -0.642% (inactive) | -3.74% (inactive) | inactive | -3.11% (inactive) | 11.2% (inactive)
O=S(=O)(O)c1ccccc1 | > 92 µM (inactive) | > 92 µM (inactive) | > 92 µM (inactive) | inactive | 0.153% (inactive) | inactive | inactive | inactive | inactive | inactive | inactive | inactive | inactive | 5.99% | -0.701% (inactive) | -0.565% (inactive) | -0.704% (inactive) | inactive | 11% (inactive) | 8.35% (inactive)
Cc1cccc(O)c1 | – | – | – | – | – | – | – | – | – | – | – | – | – | -8.57% and -4.8% | -27.1% (inactive) and -3.41% (inactive) | 3.54% (inactive) and 0.802% (inactive) | -4.41% (inactive) and -2.22% (inactive) | inactive | 2.52% (inactive) and 7.45% (inactive) | -15.7% (inactive) and -2.81% (inactive)
O=C1CCc2ccccc2O1 | > 92 µM (inactive) | > 92 µM (inactive) | > 92 µM (inactive) | inactive | 7.71% (inactive) | inactive | inactive | inactive | inactive | inactive | inactive | inactive | inactive | -3.35% | 0.0036% (inactive) | 0.95% (inactive) | 0.979% (inactive) | inactive | 2.06% (inactive) | -0.285% (inactive)
O[C@@H]([C@H](O)[C@@H](O)CBr)[C@@H](O)CBr | > 92 µM (inactive) | > 92 µM (inactive) | > 92 µM (inactive) | inactive | 7.81% (inactive) | inactive | inactive | inactive | inactive | inactive | inactive | inactive | inactive | -10.6% | 12.2% (inactive) | 0.0467% (inactive) | -0.722% (inactive) | inactive | 2.11% (inactive) | -10.9% (inactive)
CC1(C)S[C@@H]2[C@H](NC(=O)COc3ccccc3)C(=O)N2[C@H]1C(=O)O | – | – | – | – | – | – | – | – | – | – | – | – | inactive | -19.5% | 2.91% (inactive) | -1.58% (inactive) | -2.73% (inactive) | inactive | -8.85% (inactive) | -6.9% (inactive)
O=C(O)c1ccccc1C(c1ccc(O)cc1)c1ccc(O)cc1 | > 92 µM (inactive) | > 92 µM (inactive) | > 92 µM (inactive) | inactive | 8.62% (inactive) | inactive | inactive | inactive | inactive | inactive | inactive | inactive | inactive | -15.7% and -6.86% | 6.9% (inactive) and 9.98% (inactive) | 2.69% (inactive) and 0.36% (inactive) | 0.608% (inactive) and -3.85% (inactive) | inactive | -7.19% (inactive) and 7.52% (inactive) | -11.1% (inactive) and 2.2% (inactive)
COc1ccc2nc(N)sc2c1 | > 92 µM (inactive) | > 92 µM (inactive) | > 92 µM (inactive) | inactive | -1.25% (inactive) | inactive | inactive | inactive | inactive | inactive | inactive | inactive | inactive | -1.24% and 0.0893% | 1.97% (inactive) and 2.53% (inactive) | – | -0.146% (inactive) and -0.816% (inactive) | – | -11.5% (inactive) and -7.03% (inactive) | 3.97% (inactive) and -4.38% (inactive)
C=Cc1ccccc1Cl | > 92 µM (inactive) | > 92 µM (inactive) | > 92 µM (inactive) | inactive | 4.39% (inactive) | inactive | inactive | inactive | inactive | inactive | inactive | inactive | inactive | -3.63% | -6.96% (inactive) | -0.0962% (inactive) | -0.389% (inactive) | inactive | -2.6% (inactive) | 6.21% (inactive)
